Experimental findings from PubChem BioAssay (EPA / NIEHS) are described below.

Experiment [1] in a line: BSK_hDFCGF_Proliferation: Cell Proliferation Assessment in the BioMAP Diversity Plus: hDFCGF Assay (AID 2283059).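 Further: curves fitted for both rise and fall of signal versus DMSO baseline.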 The note with it: primary human foreskin fibroblasts. The gist of the method: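 Sub-confluent human foreskin fibroblast cultures receive test chemical […]. Relative cell number is quantified by sulforhodamine B staining (0.1%, after 10% TCA fixation) at 560 nm, with bidirectional fitting referenced to DMSO.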

Read-out in experiment [2]: Macrophage colony-stimulating factor (MCSF), CSF1 (gene 1435)
In words: BSK_hDFCGF_MCSF: BioMAP Diversity Plus: hDFCGF Assay for Macrophage colony-stimulating factor (MCSF) Biomarker Activity (AID 2283060). The note with it: primary human foreskin fibroblasts; actives raise or lower the signal. The essentials: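 Human foreskin primary fibroblasts were treated with test chemical for 24 h, and M-CSF was then measured by ELISA. Data were fitted bidirectionally against DMSO as the negative control and activity baseline.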

A short description of experiment [3]: BSK_hDFCGF_SRB: Viability Assessment in the BioMAP Diversity Plus: hDFCGF Assay (AID 2283061).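 Further: cells exposed to compound for 24 h before the read.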 As to conditions: primary human foreskin fibroblasts. The gist of the method: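 Human foreskin primary fibroblasts were treated with compound and assessed 24 h after dosing. Total protein was measured by sulforhodamine B staining (0.1% SRB after 10% TCA fixation, 560 nm read) as a cytotoxicity marker, with bidirectional fitting against DMSO baseline.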

Read-out in experiment [4]: TIMP metallopeptidase inhibitor 1 (TIMP1), TIMP1 (gene 7076)
The experiment can be described thus: BSK_hDFCGF_TIMP1: BioMAP Diversity Plus: hDFCGF Assay for TIMP metallopeptidase inhibitor 1 (TIMP1) Biomarker Activity (AID 2283062). The note with it: primary human foreskin fibroblasts; actives raise or lower the signal. The essentials: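 Primary human foreskin fibroblasts in the hDFCGF system were dosed with compound for 24 h, then TIMP-1 was measured by ELISA. Activity was fitted bidirectionally relative to DMSO control; parallel SRB staining assessed cytotoxicity.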

Read-out in experiment [5]: Monokine induced gamma interferon (MIG), CXCL9 (gene 4283)
The experiment can be described thus: BSK_hDFCGF_MIG: BioMAP Diversity Plus: hDFCGF Assay for Monokine induced gamma interferon (MIG) Biomarker Activity (AID 2283063). The note with it: primary human foreskin fibroblasts; actives raise or lower the signal. The essentials:
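ELISA read-out of MIG from primary human dermal fibroblasts 24 h post-dosing. Gain or loss of signal fitted bidirectionally, DMSO as baseline.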

Read-out in experiment [6]: Vascular cell adhesion molecule 1 (VCAM1), VCAM1 (gene 7412)
The experiment can be described thus: BSK_hDFCGF_VCAM1: BioMAP Diversity Plus: hDFCGF Assay for Vascular cell adhesion molecule 1 (VCAM1) Biomarker Activity (AID 2283065).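 On AC50: VCAM-1 protein level quantified by ELISA after 24 h chemical exposure.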 As to conditions: primary human foreskin fibroblasts; actives raise or lower the signal. The essentials: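 Primary human foreskin fibroblasts (hDFCGF system) were dosed with chemical and VCAM-1 was measured by ELISA 24 h later. Bidirectional curve fitting used DMSO as negative control and activity baseline.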

Read-out in experiment [7]: Plasminogen activator inhibitor-1 (PAI1), SERPINE1 (gene 5054)
The experiment can be described thus: BSK_hDFCGF_PAI1: BioMAP Diversity Plus: hDFCGF Assay for Plasminogen activator inhibitor-1 (PAI1) Biomarker Activity (AID 2283066). As to conditions: primary human foreskin fibroblasts; actives raise or lower the signal. The gist of the method:
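Human foreskin fibroblast primary cells, 24 h chemical exposure; PAI-1 measured by ELISA. Bidirectional fitting relative to DMSO; parallel cultures stained with SRB for total protein to flag overt cytotoxicity.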

Read-out in experiment [8]: Intercellular Adhesion Molecule 1 (ICAM1), ICAM1 (gene 3383)
In words: BSK_KF3CT_ICAM1: BioMAP Diversity Plus: KF3CT Assay for Intercellular Adhesion Molecule 1 (ICAM1) Biomarker Activity (AID 2283067). As to conditions: primary human keratinocytes with fibroblasts; actives raise or lower the signal. The gist of the method: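 Human keratinocyte plus foreskin fibroblast primary co-culture was exposed to chemical for 24 h. ICAM-1 was then quantified by ELISA, and the data were fit bidirectionally against DMSO as the negative control and baseline.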

Read-out in experiment [9]: Interferon-gamma inducible Protein 10 (IP10), CXCL10 (gene 3627)
The experiment can be described thus: BSK_KF3CT_IP10: BioMAP Diversity Plus: KF3CT Assay for Interferon-gamma inducible Protein 10 (IP10) Biomarker Activity (AID 2283068). The note with it: primary human keratinocytes with fibroblasts; actives raise or lower the signal. The essentials:
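ELISA read-out of IP-10 after 24 h chemical dosing of human skin primary co-culture (keratinocytes, foreskin fibroblasts). Gain or loss of signal relative to DMSO, bidirectional curve fit.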

Read-out in experiment [10]: Matrix Metallopeptidase 1 (MMP1), MMP1 (gene 4312)
The experiment can be described thus: BSK_hDFCGF_MMP1: BioMAP Diversity Plus: hDFCGF Assay for Matrix Metallopeptidase 1 (MMP1) Biomarker Activity (AID 2283064). As to conditions: primary human foreskin fibroblasts; actives raise or lower the signal. The gist of the method:
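Primary human foreskin fibroblasts in the hDFCGF system were dosed with test chemical, and MMP1 was measured by ELISA 24 h later. Values come from bidirectional curve fitting against the DMSO baseline.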

Active and inactive are the calls of the source. How the source made its calls: active means hit-call score of the fitted dose curve at least 0.9, where 1 is the maximum; inactive means score below 0.9.

For `Nc1cnn(-c2ccccc2)c(=O)c1Cl`, the result in [1], in experiment [2], in experiment [3], in [4], in experiment [5] and in experiment [6] was inactive. The outcome in [7], in experiment [8] and in [9] was inactive.

For `CCOc1nc(F)cc2nc(S(=O)(=O)Nc3c(Cl)cccc3Cl)nn12`, the result in experiment [1], in experiment [2], in experiment [3], in [5], in experiment [6] and in [7] was inactive. Also, the outcome in experiment [8] was inactive. Further, in [9], the AC50 is 34 µM (active).

With `O=C(Nc1ccccc1-c1ccc(Cl)cc1)c1cccnc1Cl`, the outcome in [1], in [2], in [3], in experiment [5], in experiment [6] and in experiment [7] was inactive. Besides, the outcome in experiment [8] was inactive. In addition, the AC50 in experiment [9] was 0.128 µM (active).

On to `CCSC(=O)N1CCCCCC1`, for which the outcome in experiment [1], in experiment [2], in experiment [4], in [5], in experiment [6] and in [7] was inactive. Further, the outcome in experiment [8] and in experiment [9] was inactive.

With `O=c1n(Cl)c(=O)n(Cl)c(=O)n1Cl`, the result in experiment [1], in [2], in experiment [5], in experiment [10], in experiment [6] and in experiment [7] was inactive. The result in experiment [8] and in [9] was inactive.

`CCOc1cc(C(C)(C)C)ccc1C1COC(c2c(F)cccc2F)=N1` (centres undefined): the AC50 is 6.95 µM (active) in experiment [1]; 14.5 µM (active) in experiment [2]; 29.4 µM (active) in experiment [5]; 14.3 µM (active) in [10]; 15.3 µM (active) in experiment [6]; 12.3 µM (active) in experiment [7]. The values for the AC50 in [8] and in [9] were 31.3 µM (active) and 17.3 µM (active), respectively.

Regarding `C=C(C)CN(CC)c1c([N+](=O)[O-])cc(C(F)(F)F)cc1[N+](=O)[O-]`, the figures for the AC50 in [1] and in [9] were 19.5 µM (active) and 14.9 µM (active), respectively. Further, the outcome in [2], in experiment [4], in [5], in experiment [6], in experiment [7] and in [8] was inactive.

Turning to `Cc1cnc(C2=NC(C)(C(C)C)C(=O)N2)c(C(=O)O)c1` (centres undefined), the outcome in [1], in [2], in experiment [5], in experiment [10], in experiment [6] and in [7] was inactive. Moreover, the outcome in experiment [8] and in experiment [9] was inactive.

As to `N#Cc1c[nH]cc1-c1cccc2c1OC(F)(F)O2`, the AC50 in experiment [2] was 8.88 µM (active); in experiment [3], 5.56 µM (active); in experiment [6] it was 5.39 µM (active). The outcome in [4], in [5], in experiment [7], in experiment [8] and in [9] was inactive.

For `CCCCC(O)(Cn1cncn1)c1ccc(Cl)cc1Cl` (centres undefined), the AC50 in [1] was 22.9 µM (active); in [10], 12.7 µM (active); in experiment [7], 21.2 µM (active). Also, the outcome in experiment [2], in experiment [5], in [6], in experiment [8] and in experiment [9] was inactive.

As for `CSC(=O)c1c(C(F)F)nc(C(F)(F)F)c(C(=O)SC)c1CC(C)C`, the AC50 in experiment [1] was 30.6 µM (active); in experiment [2] it was 11.4 µM (active); in experiment [6], 13.4 µM (active); in experiment [7] it was 26.9 µM (active). The result in experiment [4], in experiment [5], in experiment [8] and in experiment [9] was inactive.

Turning to `CC(C)(C)C(=O)C(Oc1ccc(Cl)cc1)n1cncn1` (centres undefined), the outcome in experiment [2], in [5], in experiment [10], in experiment [6], in [7] and in experiment [8] was inactive. Besides, the outcome in experiment [9] was inactive.

Regarding `CNC(=O)Oc1cccc2ccccc12`, the AC50 in experiment [1] was 13.9 µM (active); in experiment [2] it was 29.7 µM (active); in experiment [6], 20 µM (active). Moreover, the result in experiment [5], in [7], in experiment [8] and in experiment [9] was inactive.

Consider `CC(C)N1C(=O)N(c2ccccc2)CSC1=NC(C)(C)C`, for which the AC50 in experiment [1] is 32 µM (active); in experiment [5] it was 31.6 µM (active); in experiment [6] it was 32.1 µM (active); in experiment [9], 33.2 µM (active). In addition, the result in experiment [2], in experiment [7] and in [8] was inactive.

Turning to `CC(C)=CC1C(C(=O)OCc2coc(Cc3ccccc3)c2)C1(C)C` (centres undefined), the AC50 in experiment [1] is 15 µM (active); in [2] it was 11.1 µM (active). For the same compound, the result in experiment [4], in experiment [5], in experiment [6], in experiment [7], in experiment [8] and in experiment [9] was inactive.

With `Cc1c(COC(=O)[C@@H]2[C@H](/C=C(\Cl)C(F)(F)F)C2(C)C)cccc1-c1ccccc1`, the AC50 is 16.9 µM (active) in [1], 3.97 µM (active) in [2] and 3.23 µM (active) in [10]. Also, the result in [5], in [6], in experiment [7], in experiment [8] and in experiment [9] was inactive.

With `N#Cc1c(Cl)cccc1Cl`, the result in experiment [1], in [2], in experiment [4], in [5], in experiment [6] and in experiment [7] was inactive. Further, the result in experiment [8] and in experiment [9] was inactive.

As for `Cn1c(-c2ccccc2)cc(-c2ccccc2)[n+]1C`, the AC50 in experiment [1] is 5.37 µM (active); in experiment [2], 5.47 µM (active); in [4], 20 µM (active); in experiment [9] it was 7.72 µM (active). In addition, the result in [5], in experiment [6], in experiment [7] and in [8] was inactive.

Turning to `OC(c1ccc(Cl)cc1)(c1ccc(Cl)cc1)C(Cl)(Cl)Cl`, the AC50 in [1] is 10 µM (active); in experiment [2] it was 8.17 µM (active); in [5], 10.1 µM (active); in experiment [6], 8.87 µM (active); in [7], 11 µM (active); in experiment [8], 11.6 µM (active). The AC50 in experiment [9] was 9.49 µM (active).

In general, AC50 refers to the concentration at which the activity in the assay is half-maximal.
